# From article PMC7862700, “An all-to-all approach to the identification of sequence-specific readers for epigenetic DNA modifications on cytosine”
# Experiments:
# Assay in all cases: DAPPL (digital affinity profiling via proximity ligation, sequencing); 10 mM Tris-HCl pH 7.5, 50 mM NaCl, 1 mM DTT, 4% glycerol, room temperature, 30 min; GST-TFs on glutathione beads, 16-mer random dsDNA library, 0.1% formaldehyde crosslink after washing; high values mean tight binding
# FEV = target: T1, FEV (Homo sapiens, UniProt Q99581 1-238); conditions: protein: recombinant; tags: N-terminal GST; dsDNA, one strand shown
# T1 sequence: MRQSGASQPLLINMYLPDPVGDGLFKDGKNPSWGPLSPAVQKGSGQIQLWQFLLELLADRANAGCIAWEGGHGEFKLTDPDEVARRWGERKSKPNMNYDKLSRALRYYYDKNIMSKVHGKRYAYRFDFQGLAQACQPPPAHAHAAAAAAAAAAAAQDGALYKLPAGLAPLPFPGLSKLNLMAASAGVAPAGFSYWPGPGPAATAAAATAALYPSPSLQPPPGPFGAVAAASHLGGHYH
# How it was run: (§1)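 Sequencing on an Illumina NextSeq500 followed washing, crosslinking with 0.1% formaldehyde, proximity ligation (BsaI/T4 ligase, 1 h, 37 °C) and PCR amplification of pools that had been incubated for 30 min at room temperature with 200 nmole of a random double-stranded 16-mer DNA library in Tris/NaCl/DTT/glycerol buffer. Each pool held DNA-barcoded human transcription factors, expressed in yeast as GST fusions and captured on glutathione beads, plus a tag-only sample. Binding signal is a hexamer's read frequency for a factor divided by its frequency in the tag-only sample.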
# ETV5 = ETV5 (Homo sapiens, UniProt P41161 1-510); conditions: protein: recombinant; tags: N-terminal GST; dsDNA, one strand shown
# How it was run: as §1
# HSF1 = HSF1 (Homo sapiens, UniProt Q00613 1-529); conditions: protein: recombinant; tags: N-terminal GST; chain copies: 3; dsDNA, one strand shown
# How it was run: as §1
# SPIC = target: T2, SPIC (Homo sapiens, UniProt Q8N5J4 1-248); conditions: protein: recombinant; tags: N-terminal GST; dsDNA, one strand shown
# T2 sequence: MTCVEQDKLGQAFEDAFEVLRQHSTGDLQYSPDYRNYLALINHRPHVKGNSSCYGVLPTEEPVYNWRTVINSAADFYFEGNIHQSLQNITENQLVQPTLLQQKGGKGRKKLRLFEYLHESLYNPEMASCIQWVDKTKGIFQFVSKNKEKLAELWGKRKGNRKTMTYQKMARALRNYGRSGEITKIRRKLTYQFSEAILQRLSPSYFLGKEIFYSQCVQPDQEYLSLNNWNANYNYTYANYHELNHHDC
# How it was run: as §1
# ELF4 = ELF4 (Homo sapiens, UniProt Q99607 1-663); conditions: protein: recombinant; tags: N-terminal GST; dsDNA, one strand shown
# How it was run: as §1
# ELK4 = target: T3, ELK4 (Homo sapiens, UniProt P28324-2 1-405); conditions: protein: recombinant; tags: N-terminal GST; dsDNA, one strand shown
# T3 sequence: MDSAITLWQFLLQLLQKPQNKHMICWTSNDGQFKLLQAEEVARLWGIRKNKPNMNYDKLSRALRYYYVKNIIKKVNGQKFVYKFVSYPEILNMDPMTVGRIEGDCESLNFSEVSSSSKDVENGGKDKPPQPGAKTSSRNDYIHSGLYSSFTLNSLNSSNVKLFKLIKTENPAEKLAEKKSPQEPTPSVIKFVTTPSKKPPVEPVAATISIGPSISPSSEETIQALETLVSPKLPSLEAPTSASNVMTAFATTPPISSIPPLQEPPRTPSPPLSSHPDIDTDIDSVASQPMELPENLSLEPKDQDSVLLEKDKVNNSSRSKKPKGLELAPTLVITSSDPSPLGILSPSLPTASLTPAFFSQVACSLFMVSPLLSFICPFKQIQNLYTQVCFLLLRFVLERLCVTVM
# How it was run: as §1
# ETV2 = target: T4, ETV2 (Homo sapiens, UniProt O00321 1-342); conditions: protein: recombinant; tags: N-terminal GST; dsDNA, one strand shown
# T4 sequence: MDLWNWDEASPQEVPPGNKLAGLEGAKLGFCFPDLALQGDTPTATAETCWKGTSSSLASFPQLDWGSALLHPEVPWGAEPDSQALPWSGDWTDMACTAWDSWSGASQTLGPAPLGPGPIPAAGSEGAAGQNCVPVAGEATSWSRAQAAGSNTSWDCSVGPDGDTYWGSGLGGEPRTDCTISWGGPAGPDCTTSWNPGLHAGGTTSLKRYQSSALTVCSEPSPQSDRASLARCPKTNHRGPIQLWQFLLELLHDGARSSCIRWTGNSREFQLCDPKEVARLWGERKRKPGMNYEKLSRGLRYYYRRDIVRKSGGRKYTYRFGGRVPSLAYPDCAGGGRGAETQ
# How it was run: as §1
# ELF3 = target: T5, ELF3 (Homo sapiens, UniProt P78545 1-371); conditions: protein: recombinant; tags: N-terminal GST; dsDNA, one strand shown
# T5 sequence: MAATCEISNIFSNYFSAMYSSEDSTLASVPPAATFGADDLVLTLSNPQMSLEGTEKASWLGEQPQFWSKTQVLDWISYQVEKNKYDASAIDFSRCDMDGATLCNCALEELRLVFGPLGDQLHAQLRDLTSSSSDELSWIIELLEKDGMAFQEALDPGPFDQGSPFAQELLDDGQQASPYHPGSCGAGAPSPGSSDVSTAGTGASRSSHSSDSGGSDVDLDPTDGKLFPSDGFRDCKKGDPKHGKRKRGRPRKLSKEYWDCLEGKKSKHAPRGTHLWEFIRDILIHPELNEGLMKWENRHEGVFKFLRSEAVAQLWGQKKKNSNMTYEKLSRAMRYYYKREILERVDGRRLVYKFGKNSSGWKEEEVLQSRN
# How it was run: as §1
# CRX = CRX (Homo sapiens, UniProt O43186 1-299); conditions: protein: recombinant; tags: N-terminal GST; dsDNA, one strand shown
# How it was run: as §1
# ETV1 = ETV1 (Homo sapiens, UniProt P50549 1-477); conditions: protein: recombinant; tags: N-terminal GST; dsDNA, one strand shown
# How it was run: as §1
# ERF = target: T6, ERF (Homo sapiens, UniProt P50548 1-548); conditions: protein: recombinant; tags: N-terminal GST; dsDNA, one strand shown
# T6 sequence: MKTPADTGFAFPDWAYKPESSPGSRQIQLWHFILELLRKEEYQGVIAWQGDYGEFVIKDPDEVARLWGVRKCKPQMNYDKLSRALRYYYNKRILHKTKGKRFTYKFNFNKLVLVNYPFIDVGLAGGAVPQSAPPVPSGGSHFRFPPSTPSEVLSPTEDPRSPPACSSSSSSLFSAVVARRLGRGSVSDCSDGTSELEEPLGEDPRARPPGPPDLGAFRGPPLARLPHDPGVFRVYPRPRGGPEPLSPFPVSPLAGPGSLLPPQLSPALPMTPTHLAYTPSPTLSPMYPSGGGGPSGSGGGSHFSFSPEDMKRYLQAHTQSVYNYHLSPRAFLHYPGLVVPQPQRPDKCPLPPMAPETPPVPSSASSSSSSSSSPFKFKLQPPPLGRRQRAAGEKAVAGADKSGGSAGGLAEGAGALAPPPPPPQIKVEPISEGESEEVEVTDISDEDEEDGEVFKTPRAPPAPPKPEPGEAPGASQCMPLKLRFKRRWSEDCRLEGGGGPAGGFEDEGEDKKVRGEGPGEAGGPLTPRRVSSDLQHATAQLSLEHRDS
# How it was run: as §1
# ETV3L = target: T7, ETV3L (Homo sapiens, UniProt Q6ZN32 1-361); conditions: protein: recombinant; tags: N-terminal GST; dsDNA, one strand shown
# T7 sequence: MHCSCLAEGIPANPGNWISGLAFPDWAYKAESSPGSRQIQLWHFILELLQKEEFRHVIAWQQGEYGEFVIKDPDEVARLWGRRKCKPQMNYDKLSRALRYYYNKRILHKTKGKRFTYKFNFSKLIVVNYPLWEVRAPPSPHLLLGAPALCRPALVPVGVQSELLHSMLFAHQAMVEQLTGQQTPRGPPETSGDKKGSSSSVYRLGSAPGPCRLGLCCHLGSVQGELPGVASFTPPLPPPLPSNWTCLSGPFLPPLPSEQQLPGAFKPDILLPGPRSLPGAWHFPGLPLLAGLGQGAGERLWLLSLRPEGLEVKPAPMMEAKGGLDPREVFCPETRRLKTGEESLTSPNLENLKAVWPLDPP
# How it was run: as §1
# ETS2 = target: T8, ETS2 (Homo sapiens, UniProt P15036 1-469); conditions: protein: recombinant; tags: N-terminal GST; dsDNA, one strand shown
# T8 sequence: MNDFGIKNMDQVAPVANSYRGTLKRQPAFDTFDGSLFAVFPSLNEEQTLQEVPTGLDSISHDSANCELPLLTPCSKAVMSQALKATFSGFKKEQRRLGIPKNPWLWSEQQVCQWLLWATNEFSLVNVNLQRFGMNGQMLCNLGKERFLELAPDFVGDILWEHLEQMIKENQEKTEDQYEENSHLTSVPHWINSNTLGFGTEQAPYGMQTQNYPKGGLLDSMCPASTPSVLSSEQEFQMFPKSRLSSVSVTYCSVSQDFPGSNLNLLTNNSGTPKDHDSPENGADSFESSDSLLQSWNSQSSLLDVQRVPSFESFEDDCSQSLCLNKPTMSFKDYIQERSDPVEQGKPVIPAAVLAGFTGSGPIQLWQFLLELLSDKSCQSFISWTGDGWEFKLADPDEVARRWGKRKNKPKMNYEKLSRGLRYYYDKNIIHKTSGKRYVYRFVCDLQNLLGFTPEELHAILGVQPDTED
# How it was run: as §1
# SPDEF = target: T9, SPDEF (Homo sapiens, UniProt O95238 1-335); conditions: protein: recombinant; tags: N-terminal GST; dsDNA, one strand shown
# T9 sequence: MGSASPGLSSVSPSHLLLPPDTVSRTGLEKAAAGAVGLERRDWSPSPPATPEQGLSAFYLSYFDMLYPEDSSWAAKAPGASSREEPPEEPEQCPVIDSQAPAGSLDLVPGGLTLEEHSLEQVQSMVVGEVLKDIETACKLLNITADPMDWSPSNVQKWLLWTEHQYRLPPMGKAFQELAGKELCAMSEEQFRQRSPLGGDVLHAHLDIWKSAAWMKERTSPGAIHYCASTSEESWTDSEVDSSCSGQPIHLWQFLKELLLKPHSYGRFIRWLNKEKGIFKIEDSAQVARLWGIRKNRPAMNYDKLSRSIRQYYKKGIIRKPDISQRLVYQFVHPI
# How it was run: as §1
# ETV7 = target: T10, ETV7 (Homo sapiens, UniProt Q9Y603 1-341); conditions: protein: recombinant; tags: N-terminal GST; dsDNA, one strand shown
# T10 sequence: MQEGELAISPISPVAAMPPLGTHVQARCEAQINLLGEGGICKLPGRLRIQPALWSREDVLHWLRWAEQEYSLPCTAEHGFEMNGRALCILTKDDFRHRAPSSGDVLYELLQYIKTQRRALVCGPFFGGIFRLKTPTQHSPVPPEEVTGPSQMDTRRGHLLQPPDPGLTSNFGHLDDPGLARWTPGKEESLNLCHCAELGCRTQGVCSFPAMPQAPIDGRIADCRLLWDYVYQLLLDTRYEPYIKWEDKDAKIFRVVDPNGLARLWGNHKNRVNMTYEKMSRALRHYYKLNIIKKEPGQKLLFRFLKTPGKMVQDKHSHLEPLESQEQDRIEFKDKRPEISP
# How it was run: as §1
# ELF5 = target: T11, ELF5 (Homo sapiens, UniProt Q9UKW6-2 1-255); conditions: protein: recombinant; tags: N-terminal GST; dsDNA, one strand shown
# T11 sequence: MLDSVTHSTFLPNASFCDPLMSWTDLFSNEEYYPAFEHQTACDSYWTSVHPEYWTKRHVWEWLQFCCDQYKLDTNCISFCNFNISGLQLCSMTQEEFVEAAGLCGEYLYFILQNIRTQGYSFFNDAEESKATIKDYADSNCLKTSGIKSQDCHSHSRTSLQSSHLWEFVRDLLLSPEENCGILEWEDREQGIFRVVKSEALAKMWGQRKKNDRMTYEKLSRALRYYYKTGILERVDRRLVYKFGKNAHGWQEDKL
# How it was run: as §1
# ETV3 = target: T12, ETV3 (Homo sapiens, UniProt P41162-2 1-143); conditions: protein: recombinant; tags: N-terminal GST; dsDNA, one strand shown
# T12 sequence: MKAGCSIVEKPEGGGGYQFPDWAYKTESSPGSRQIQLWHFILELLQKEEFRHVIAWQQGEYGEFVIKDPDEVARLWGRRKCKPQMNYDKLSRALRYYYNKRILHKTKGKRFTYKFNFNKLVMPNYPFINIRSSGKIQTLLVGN
# How it was run: as §1
# ETV6 = ETV6 (Homo sapiens, UniProt P41212 1-452); conditions: protein: recombinant; tags: N-terminal GST; dsDNA, one strand shown
# How it was run: as §1
# Chain of ETV1 (P50549 whole entry): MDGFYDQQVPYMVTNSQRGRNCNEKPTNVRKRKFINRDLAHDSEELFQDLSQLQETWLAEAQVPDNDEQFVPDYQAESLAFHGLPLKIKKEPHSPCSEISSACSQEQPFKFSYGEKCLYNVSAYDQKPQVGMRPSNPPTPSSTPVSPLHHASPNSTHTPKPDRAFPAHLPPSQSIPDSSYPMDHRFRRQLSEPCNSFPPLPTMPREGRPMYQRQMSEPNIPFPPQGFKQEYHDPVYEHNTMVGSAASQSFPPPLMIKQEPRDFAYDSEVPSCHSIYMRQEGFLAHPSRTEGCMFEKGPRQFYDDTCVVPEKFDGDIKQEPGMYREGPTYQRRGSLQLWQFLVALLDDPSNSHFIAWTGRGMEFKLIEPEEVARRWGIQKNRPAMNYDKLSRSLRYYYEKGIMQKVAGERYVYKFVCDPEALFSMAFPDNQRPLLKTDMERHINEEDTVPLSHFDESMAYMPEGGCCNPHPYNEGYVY
# Chain of ETV6 (P41212 whole entry): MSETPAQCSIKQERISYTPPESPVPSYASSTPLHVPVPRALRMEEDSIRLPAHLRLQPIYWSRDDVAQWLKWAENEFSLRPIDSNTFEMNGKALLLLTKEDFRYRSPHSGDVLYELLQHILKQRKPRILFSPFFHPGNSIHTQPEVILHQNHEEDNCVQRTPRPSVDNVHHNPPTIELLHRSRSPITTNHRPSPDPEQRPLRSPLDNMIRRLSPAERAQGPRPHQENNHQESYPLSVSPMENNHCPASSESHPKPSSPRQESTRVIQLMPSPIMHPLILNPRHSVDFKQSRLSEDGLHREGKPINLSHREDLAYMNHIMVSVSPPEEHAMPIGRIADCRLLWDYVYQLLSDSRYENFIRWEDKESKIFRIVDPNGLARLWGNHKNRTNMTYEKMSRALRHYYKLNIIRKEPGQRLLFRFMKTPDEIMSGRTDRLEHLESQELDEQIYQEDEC
# Chain of CRX (O43186 whole entry): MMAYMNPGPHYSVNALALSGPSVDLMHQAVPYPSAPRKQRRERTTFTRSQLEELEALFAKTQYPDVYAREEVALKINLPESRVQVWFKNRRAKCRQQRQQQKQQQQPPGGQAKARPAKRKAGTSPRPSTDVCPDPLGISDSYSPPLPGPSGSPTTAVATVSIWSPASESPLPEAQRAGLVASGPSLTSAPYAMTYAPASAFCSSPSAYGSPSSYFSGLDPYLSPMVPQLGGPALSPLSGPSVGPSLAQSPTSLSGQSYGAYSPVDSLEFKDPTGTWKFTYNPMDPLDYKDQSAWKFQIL
# Chain of HSF1 (Q00613 whole entry): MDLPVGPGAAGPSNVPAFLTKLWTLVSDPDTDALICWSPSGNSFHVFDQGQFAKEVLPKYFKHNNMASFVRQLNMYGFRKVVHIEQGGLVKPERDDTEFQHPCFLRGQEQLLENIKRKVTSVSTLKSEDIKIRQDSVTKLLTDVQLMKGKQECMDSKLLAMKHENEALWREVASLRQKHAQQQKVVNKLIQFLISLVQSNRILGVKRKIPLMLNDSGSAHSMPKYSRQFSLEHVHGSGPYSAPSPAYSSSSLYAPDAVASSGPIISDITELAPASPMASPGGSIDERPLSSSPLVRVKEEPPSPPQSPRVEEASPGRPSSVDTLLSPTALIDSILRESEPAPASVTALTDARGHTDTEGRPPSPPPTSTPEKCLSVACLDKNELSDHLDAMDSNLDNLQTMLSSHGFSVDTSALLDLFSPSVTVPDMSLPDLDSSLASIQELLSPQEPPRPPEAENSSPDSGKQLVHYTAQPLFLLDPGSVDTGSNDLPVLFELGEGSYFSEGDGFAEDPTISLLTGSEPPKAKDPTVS
# Chain of ETV5 (P41161 whole entry): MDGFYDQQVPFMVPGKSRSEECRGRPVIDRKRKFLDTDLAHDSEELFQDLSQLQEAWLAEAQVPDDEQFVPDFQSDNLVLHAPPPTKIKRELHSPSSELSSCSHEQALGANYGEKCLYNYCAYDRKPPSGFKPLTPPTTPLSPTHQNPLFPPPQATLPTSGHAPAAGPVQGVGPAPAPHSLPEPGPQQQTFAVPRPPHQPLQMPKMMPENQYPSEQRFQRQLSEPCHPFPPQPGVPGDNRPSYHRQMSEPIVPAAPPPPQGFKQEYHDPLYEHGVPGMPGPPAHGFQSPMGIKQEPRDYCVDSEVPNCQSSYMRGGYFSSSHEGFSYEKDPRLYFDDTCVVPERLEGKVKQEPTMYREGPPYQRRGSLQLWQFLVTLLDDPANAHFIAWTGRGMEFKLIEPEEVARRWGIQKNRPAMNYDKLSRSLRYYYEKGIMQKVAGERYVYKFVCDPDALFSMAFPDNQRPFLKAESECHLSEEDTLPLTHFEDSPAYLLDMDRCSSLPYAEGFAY
# Chain of ELF4 (Q99607 whole entry): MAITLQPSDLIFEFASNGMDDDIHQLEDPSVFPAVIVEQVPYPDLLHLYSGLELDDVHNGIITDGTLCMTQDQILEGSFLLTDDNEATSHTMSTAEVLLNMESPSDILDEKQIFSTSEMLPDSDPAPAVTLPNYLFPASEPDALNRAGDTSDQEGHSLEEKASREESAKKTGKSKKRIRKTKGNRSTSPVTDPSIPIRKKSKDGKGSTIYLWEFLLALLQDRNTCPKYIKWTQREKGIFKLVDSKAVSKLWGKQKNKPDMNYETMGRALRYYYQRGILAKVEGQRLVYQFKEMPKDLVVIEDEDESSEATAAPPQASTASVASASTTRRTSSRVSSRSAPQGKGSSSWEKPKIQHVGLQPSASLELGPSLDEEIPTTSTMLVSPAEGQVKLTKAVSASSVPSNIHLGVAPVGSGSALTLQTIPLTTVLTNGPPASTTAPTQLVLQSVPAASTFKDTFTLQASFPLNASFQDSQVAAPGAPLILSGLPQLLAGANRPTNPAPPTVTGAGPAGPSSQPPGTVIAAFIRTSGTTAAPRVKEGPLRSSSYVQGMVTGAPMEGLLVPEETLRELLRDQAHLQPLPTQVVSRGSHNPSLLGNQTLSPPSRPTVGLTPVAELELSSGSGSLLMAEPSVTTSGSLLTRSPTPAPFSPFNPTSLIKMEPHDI
sequence,measurement,setting,value
ACTCTA,binding signal,FEV,"1.45 fold enrichment (6-mer frequency, TF over GST control)"
same,binding signal,ETV5,"1.48 fold enrichment (6-mer frequency, TF over GST control)"
same,binding signal,HSF1,"1.63 fold enrichment (6-mer frequency, TF over GST control)"
same,binding signal,SPIC,"1.63 fold enrichment (6-mer frequency, TF over GST control)"
same,binding signal,ELF4,"1.41 fold enrichment (6-mer frequency, TF over GST control)"
same,binding signal,ELK4,"1.43 fold enrichment (6-mer frequency, TF over GST control)"
same,binding signal,ETV2,"1.41 fold enrichment (6-mer frequency, TF over GST control)"
same,binding signal,ELF3,"1.36 fold enrichment (6-mer frequency, TF over GST control)"
same,binding signal,CRX,"1.52 fold enrichment (6-mer frequency, TF over GST control)"
same,binding signal,ETV1,"1.42 fold enrichment (6-mer frequency, TF over GST control)"
same,binding signal,ERF,"1.56 fold enrichment (6-mer frequency, TF over GST control)"
same,binding signal,ETV3L,"1.39 fold enrichment (6-mer frequency, TF over GST control)"
same,binding signal,ETS2,"1.39 fold enrichment (6-mer frequency, TF over GST control)"
same,binding signal,SPDEF,"1.38 fold enrichment (6-mer frequency, TF over GST control)"
same,binding signal,ETV7,"1.34 fold enrichment (6-mer frequency, TF over GST control)"
same,binding signal,ELF5,"1.41 fold enrichment (6-mer frequency, TF over GST control)"
same,binding signal,ETV3,"1.48 fold enrichment (6-mer frequency, TF over GST control)"
same,binding signal,ETV6,"1.33 fold enrichment (6-mer frequency, TF over GST control)"
